Screening results: PubChem BioAssay, National Center for Advancing Translational Sciences (NCATS)
GAA inhib: alpha-glucosidase (human) inhibition; purified human GAA, 4-MU-alpha-glucoside fluorescence; Potency, µM (highest dose often 76.9 µM), actives largely listed as inhibitors; actives 0.005% (n = 200,000)
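AC50 values come from Hill fits of compound titrations (up to 77 uM) against 4 nM human enzyme. Substrate 4-methylumbelliferyl-alpha-D-pyranoside at 400 uM, pH 5.0 citrate buffer, 20 min room temperature; fluorescence Ex 365/Em 440 after alkaline stop.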
N370S GC: inhibits or activates N370S mutant glucocerebrosidase | P04062 | N370S GC spleen homogenate, 4MU-glucoside fluorescence | Potency, µM (series often up to 59.4 µM), hits mostly inhibitors | actives 0.092% (n = 330,000) | AID 2101
GAA glycogen: alters human alpha-glucosidase cleavage of glycogen; AID 2100; P10253; recombinant GAA, glycogen substrate, Amplex Red glucose oxidase fluorescence; actives 0.38% (n = 300,000); Potency, µM (titrated, usually from 76.4 µM), most hits filed as inhibitors;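 also: the screen sought inhibitors and activators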
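Recombinant enzyme (4 nM final) with compounds titrated up to 77 uM and bovine liver glycogen (30 ug) in citrate pH 5.0, 0.01% Tween-20, 37 C 40 min. Released glucose detected by Amplex Red/glucose oxidase (Ex 573/Em 610); AC50 from Hill fits.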
aGlu spleen mod: inhibitors or activators of human alpha-glucosidase in spleen homogenate | actives 0.006% (n = 240,000) | Potency, µM (doses to about 79.9 µM), most hits filed as inhibitors | human spleen homogenate, 4-MU-alpha-glucoside fluorescence | P10253 | AID 2112
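Human spleen homogenate (1 ug) incubated with compounds and 1 mM 4-methylumbelliferyl-alpha-D-glucopyranoside in pH 5.0 citrate/phosphate buffer, 37 C, 40 min. Stopped at pH 10; 4-MU fluorescence (Ex 365/Em 440 nm); AC50 by Hill fit.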
aGal spleen mod: inhibits or activates alpha-galactosidase in human spleen homogenate. actives 0.008% (n = 240,000). P06280. Potency, µM (doses to about 80 µM), usual class: inhibitors. human spleen homogenate, 4MU-alpha-Gal fluorescence, 40 min
Target sequence (P06280 32-429 limits assumed): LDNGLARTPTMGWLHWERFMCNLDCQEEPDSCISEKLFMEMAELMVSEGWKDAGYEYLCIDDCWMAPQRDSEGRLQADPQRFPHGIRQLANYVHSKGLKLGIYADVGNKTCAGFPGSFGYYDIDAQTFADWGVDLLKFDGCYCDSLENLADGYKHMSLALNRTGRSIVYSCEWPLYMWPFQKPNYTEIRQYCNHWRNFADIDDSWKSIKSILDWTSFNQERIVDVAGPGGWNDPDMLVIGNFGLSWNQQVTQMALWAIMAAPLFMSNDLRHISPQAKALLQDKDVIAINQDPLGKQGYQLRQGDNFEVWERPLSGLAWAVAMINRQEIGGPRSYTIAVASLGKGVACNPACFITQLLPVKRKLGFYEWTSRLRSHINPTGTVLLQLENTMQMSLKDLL
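Fluorogenic readout (Ex 365/Em 440 nm) of 4-methylumbelliferone released from 1 mM 4-MU-alpha-galactoside by spleen homogenate, 40 min at 37C, pH 5.0. Data normalized to no-enzyme and enzyme controls; Hill-equation AC50 from compound titrations.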
GLA inh pH 4.5: inhibitors of human alpha-galactosidase A at pH 4.5; P06280; purified enzyme, 4-MU-alpha-Gal fluorescence, pH 4.5; activity change, negative = inhibition, % at 105 µM; 230,000 tested, under 10 active
Large screens that a line does not name were inactive; ! = a repeat was not active. Rows were chosen to be rich in hits. Some 0.43% of all compounds tested hit in one or more screens of this group. Calls follow the shape of the dose curve; as a rule, active = well fitted curve in the direction sought with a large enough effect; inconclusive = small, poorly fitted or top-dose-only effect, or another doubt; inactive = no such curve, though single readings can be large; an effect the other way counts as inactive or inconclusive.

CC/C(=C(\c1ccccc1)c1ccc(OCCN(C)C)cc1)c1ccc(O)cc1	N370S GC inconclusive (no result: GAA inhib, GAA glycogen, GLA inh pH 4.5)
Oc1ccc(/C=N/NP(=S)(c2ccccc2)c2ccccc2)cc1	N370S GC inconclusive
O=C1C2CCN(CC2)[C@@H]1Cc1ccc2ccccc2c1O	GAA glycogen 7.88µM
CN1CCN(c2ccc(NC(=O)Oc3ccccc3)cc2)CC1	GAA glycogen inconclusive
C[C@]12CC[C@H]3[C@@H](CCC4=CC(=O)CC[C@@H]43)[C@@H]1CC[C@@H]2O	N370S GC inconclusive (no result: GAA inhib, GAA glycogen)
CC(=O)OCC[N+](C)(C)C	GAA glycogen 9.9µM!
O=C(CCl)c1ccccc1	none (no result: GAA inhib, GAA glycogen, GLA inh pH 4.5)
Cc1[nH]c2ccc(OC(F)(F)F)cc2c1CCNCc1ccc(Cl)cc1	N370S GC inconclusive (no result: GAA inhib, aGlu spleen mod, aGal spleen mod, GLA inh pH 4.5)
O=c1cc(-c2ccc(O)c(O)c2)oc2cc(O)cc(O)c12	N370S GC inconclusive, GAA glycogen 25.1µM, aGal spleen mod inconclusive (no result: GAA inhib)
CN1CC(C(=O)c2ccc(Cl)cc2)C(c2ccc(Cl)cc2Cl)C1 (stereo not drawn)	N370S GC 17.8µM (no result: GAA inhib, aGlu spleen mod, aGal spleen mod, GLA inh pH 4.5)
CCCCC/C=C\C/C=C\C/C=C\C/C=C\CCCC(=O)Nc1ccc(O)cc1	GAA inhib inconclusive, GAA glycogen 31.6µM
O=C(O)C1Sc2[nH]c(=O)sc2C2c3cc(Cl)ccc3OC(=O)C12 (stereo not drawn)	GAA glycogen 15.8µM
Cc1cccc(C)c1	N370S GC inconclusive (no result: GAA inhib, GAA glycogen, GLA inh pH 4.5)
O=S(=O)(Cl)c1ccccc1	none (no result: GAA inhib, GAA glycogen, GLA inh pH 4.5)
CC(C)NCC(O)COc1cccc2[nH]ccc12 (stereo not drawn)	aGal spleen mod 10µM!
Cc1cc(/C=C2\C(=O)NC(=O)N(c3ccc(F)cc3)C2=O)c(C)n1-c1ccc(C(=O)O)cc1	GAA inhib 28.2µM, GAA glycogen inconclusive (no result: N370S GC)
NC(=O)c1ncn(C2OC(CO)C(O)C2O)n1 (stereo not drawn)	none (no result: GAA inhib, GAA glycogen)
Cc1onc(-c2ccccc2)c1C(=O)Nc1ccc(S(=O)(=O)N2CCCC2)cc1	GAA glycogen 14µM
[CH3][Hg][Cl]	none (no result: GAA inhib, GAA glycogen, GLA inh pH 4.5)
NC(N)=NCCC[C@@H](N)C(=O)O	none (no result: GAA inhib, GAA glycogen)
O=c1cc(-c2ccc(O)c(O)c2)oc2c(C3O[C@H](CO)[C@@H](O)[C@H](O)[C@H]3O)c(O)cc(O)c12 (stereo partly drawn)	GAA inhib inconclusive, GAA glycogen 4.47µM
NCC[C@H](NC(=O)[C@@H](N)CCCN=C(N)N[N+](=O)[O-])C(N)=O	none (no result: GAA inhib, GAA glycogen, GLA inh pH 4.5)
C[C@]12CC[C@@H]3c4cc(O)c(O)cc4CC[C@H]3[C@@H]1CC[C@@H]2O	GAA glycogen 3.14µM
CC(C)NC[C@@H](O)COc1cccc2[nH]ccc12	none (no result: GAA inhib, GAA glycogen)
Oc1ccc(C[C@H]2NCCc3cc(O)c(O)cc32)cc1O	GAA glycogen inconclusive (no result: GAA inhib, aGlu spleen mod, aGal spleen mod, GLA inh pH 4.5)
Cc1[nH]c2ccc(OC(F)(F)F)cc2c1CCNCc1cccc([N+](=O)[O-])c1	N370S GC 16µM (no result: GAA inhib, aGlu spleen mod, aGal spleen mod, GLA inh pH 4.5)
CC12CCCCC1N(O)CN2O (stereo not drawn)	GAA glycogen 17.8µM
O=C1CC(NC(=O)C(F)(F)F)=NN1c1ccccc1	GAA glycogen 17.8µM
CN1C(=O)C(Cc2ccc3c(c2)OCO3)C(=O)N(C)C1=O	GAA glycogen 39.8µM (no result: N370S GC)
COc1cc(/C=N/NP(=S)(c2ccccc2)c2ccccc2)ccc1O	N370S GC inconclusive, GAA glycogen 24.9µM
CC(=O)[O-].CC(=O)[O-].O.O.[Cd+2]	none (no result: GAA inhib, GAA glycogen, GLA inh pH 4.5)
Cc1ccc(N2C(=O)NC(=O)/C(=C\c3cc(C)n(-c4ccc(C(=O)O)cc4)c3C)C2=O)cc1	none (no result: GAA inhib, aGlu spleen mod, aGal spleen mod, GLA inh pH 4.5)
O=c1c(O)c(-c2ccc(O)c(O)c2)oc2cc(O)cc(O)c12	N370S GC inconclusive, GAA glycogen inconclusive (no result: GAA inhib)
Cc1cc2c(s1)Nc1ccccc1N=C2N1CCN(C)CC1	GAA glycogen 5.62µM
